# According to PubChem BioAssay AID1053197 (The Scripps Research Institute Molecular Screening Center, 2014):
# Hit rate of the full screen: of about 370,000 compounds, about 2,600 (0.7%) were called active. For the sample, actives were picked, then their nearest neighbours and some compounds at random. Unmarked numbers belong to inactive results.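 How the source made its calls: active means inhibition above a cutoff: mean of compounds within the control limits plus 3 SD of those (cut at about 17% in these data); inactive means the rest.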
# Target: Sialate O-acetylesterase (Homo sapiens) (UniProt Q9HAT2)
# Sequence (Q9HAT2 whole entry, looked up): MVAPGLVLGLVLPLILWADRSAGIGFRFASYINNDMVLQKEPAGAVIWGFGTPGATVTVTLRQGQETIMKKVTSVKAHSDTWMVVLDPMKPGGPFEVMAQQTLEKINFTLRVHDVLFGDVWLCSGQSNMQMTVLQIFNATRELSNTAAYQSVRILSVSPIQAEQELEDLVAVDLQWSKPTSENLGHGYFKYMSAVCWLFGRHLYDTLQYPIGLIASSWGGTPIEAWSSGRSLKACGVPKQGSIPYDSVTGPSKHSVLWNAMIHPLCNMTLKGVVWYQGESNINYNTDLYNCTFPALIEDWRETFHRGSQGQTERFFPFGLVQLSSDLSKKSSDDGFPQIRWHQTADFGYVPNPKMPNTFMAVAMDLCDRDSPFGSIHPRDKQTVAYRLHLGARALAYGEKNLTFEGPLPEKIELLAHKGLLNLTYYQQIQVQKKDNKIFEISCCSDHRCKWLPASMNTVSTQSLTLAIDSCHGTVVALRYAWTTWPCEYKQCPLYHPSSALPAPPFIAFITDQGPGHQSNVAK
# Assay: human SIAE inhibitors, primary screen, biochemical, fluorescence polarization, FP-Rh probe, 1536-well HTS (AID 1053197);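 further: 0% = plate median of compound wells and 100% = probe without SIAE protein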
# Conditions: SIAE FP-Rh probe binding, at 9.66 µM, hits give high values
row,SMILES,inhibition
1,CC1CCCCC1NC(=O)/C(C#N)=C/C=C/c1ccccc1[N+](=O)[O-] (stereo unspecified),17.2% (active)
2,COC(=O)C1CN(CCc2ccccc2)CCS(=O)(=O)N1Cc1cccc(Cl)c1 (stereo unspecified),-0.76%
3,COc1cccc(N(C)C(=O)[C@@H](C)[C@@H](O)c2ccc3ccccc3c2)c1,-4%
4,CC(C)CNS(=O)(=O)CC1NCCc2ccccc21 (stereo unspecified),-2.16%
5,CC(=O)N1CCCN(C2=Nc3ccccc3Sc3ccccc32)CC1,13.5%
6,Cc1cc(C)cc(NC(=S)NCCCN2CCOCC2)c1,-2%
7,C#CCCN([C@H](C(=O)OC)C(C)C)S(=O)(=O)c1ccc(F)cc1Br,0.24%
8,O=C(NN=C1CCC(=NNC(=O)c2cccnc2)CC1)c1cccnc1,20.1% (active)
9,CCOC(=O)[C@]12CCCCC/C=C\1N(Cc1ccc(OC)cc1)C(=O)[C@H]2CC(=O)NCCCN1CCCC1=O,4.21%
10,CCOc1cc(C(=O)O)ccc1OCCOc1ccccc1,-4.46%
11,Cc1ccc(NC(=S)NNC(=O)CSc2nnc(SCc3ccccc3Cl)s2)cc1,5.21%
12,O=C1CCCC(O)=C1N=Nc1ccc(S(=O)(=O)N2CCOCC2)cc1,32.3% (active)
13,Nc1ccc2nc3c(=O)[nH]c(=S)[nH]c3nc2c1,31.8% (active)
14,COc1ccc2c(c1)CN1CN(CCc3ccccc3)S(=O)(=O)CC21 (stereo unspecified),-7.42%
15,Cc1ccc(O)c(NC(=O)c2cc(-c3ccco3)on2)c1,3.18%
16,COc1ccc(C(=O)O)cc1S(=O)(=O)NC1CCN(Cc2ccccc2)CC1,0.4%
17,Oc1cc2c(cc1O)CN(C(=S)NCCc1ccc(Cl)cc1)CCC2,2.67%
18,CC(=O)N1CCc2cc(S(=O)(=O)NCCC(=O)N3CCCC3)ccc21,-1.37%
19,C=CCN1C(=O)[C@@H](CC(=O)N2CCN(C(=O)c3ccco3)CC2)[C@]2(C(=O)OC)CCCCC=C12,2.59%
20,CC1(C)CC(=O)C(N=Nc2ccc(S(=O)(=O)N3CCCCCC3)cc2)=C(O)C1,-6.58%
21,Cn1cccc1/C=N/NC(=O)CNc1cccc2ccccc12,18.6% (active)
22,O=C(Nc1nc2ccc(Cl)cc2s1)c1cc(-c2ccc(Cl)cc2)nc2ccccc12,-3.74%

row,SMILES,inhibition
1,CCOC(=O)c1cc2cc(-c3c(C(=O)OCC)oc4cc(O)cc(O)c4c3=O)ccc2o1,17.1%
2,CCOC(=O)C1=C(c2ccccc2)O/C(=C(/C(=O)OC)C(F)(F)F)S1,36% (active)
3,COc1ccccc1CCC(=O)NNC(=O)c1ccncc1,-7.13%
4,CCOC(=O)CNC(=O)CSc1ccc2nnc(-c3cccnc3)n2n1,0.77%
5,Cc1nc2ccc(C(=O)N3CCN(C(=O)C(C)(C)C)CC3)cc2n1C1CCCC1,1.16%
6,C[C@@H](NC(=O)c1ccccc1OCC(=O)Nc1ccc(I)cc1)C(=O)N(C)Cc1ccccc1,-10.2%
7,COc1ccc(CN(CCN2CCOCC2)C(=O)c2ccc(C)cc2)cc1OC,-2.14%
8,NS(=O)(=O)c1ccc(NC(=S)NNC(=O)c2cccs2)cc1,4.71%
9,COc1ccc(-c2ccc3nnc(SCC(=O)Nc4ccc(NC(C)=O)cc4)n3n2)cc1,-23.3%
10,C=CCN1C(=O)[C@@H](CC(=O)N2CCN(C(=O)OCC)CC2)[C@]2(C(=O)OCC)CCCCC/C=C/12,2.29%
11,CCCCNC(=O)C1CCCN(S(=O)(=O)c2ccc(S(=O)(=O)NCC(C)C)cc2)C1 (stereo unspecified),-1.45%
12,Cc1ccccc1NC(=O)Cn1nnc(-c2ccccc2F)n1,-1.96%
13,O=C(Nc1cccc(Cc2ccccc2)c1)Nc1ccc2nc([C@@H]3O[C@H](CO)[C@@H](O)[C@H](O)[C@H]3O)[nH]c2c1,21% (active)
14,CCOC(=O)C(=O)N(Cc1ccccc1)c1ccccc1C(=O)Nc1cc(OC)ccc1OC,-7.2%
15,COc1cc(OC)cc(C(=O)NCC(=O)N2CCCCCCC2)c1,0.93%
16,COC(=O)c1cc(S(=O)(=O)N2CCN(C(=O)C3CCCO3)CC2)cn1C (stereo unspecified),-4.53%
17,Cc1cccc(C2C3=C(CCCC3=O)N=C3c4ccccc4C(=O)C32)c1 (stereo unspecified),6.75%
18,CN(C(=O)COc1nnc(-c2cccs2)c(-c2cccs2)n1)c1ccccc1,-4.55%
19,CC(=O)Nc1ccc(S(=O)(=O)Nc2ccc(N3CCCCC3)cc2)cc1,22.2% (active)
20,COc1cc(NC(=O)C2CCCN(S(=O)(=O)c3ccc(C(C)(C)C)cc3)C2)cc(OC)c1 (stereo unspecified),-0.78%
21,COc1ccc(C2C3=C(OC(C)=O)c4ccccc4C3=Nc3c2c(=O)n(C)c(=O)n3C)cc1 (stereo unspecified),1.68%
22,O=C(CSc1ccc(-c2ccco2)nn1)Nc1cccc(F)c1,17.1% (active)

row,SMILES,inhibition
1,COc1ccc(OC)c(CN2CCN(C(=O)CNC(=O)c3cc(C)cc(C)c3)CC2)c1,21.8% (active)
2,Cc1[nH]c2ccccc2c1C(=O)CN1CCCC(C)C1 (stereo unspecified),-6.16%
3,O=C(NCc1ccco1)/C(=C\c1cccc([N+](=O)[O-])c1)NC(=O)c1ccco1,-0.85%
4,CC(CCN1CCC(C(O)(c2ccccc2)c2ccccc2)CC1)Oc1ccc(Cl)cc1 (stereo unspecified),-3.91%
5,COc1ccc(CN2C(=O)N3Cc4cc(OC)ccc4C3CS2(=O)=O)cc1 (stereo unspecified),-3.42%
6,CC1CCCN(Cc2nc3c(c(=O)n(C)c(=O)n3C)n2CC(=O)c2ccccc2)C1 (stereo unspecified),7.4%
7,Cc1ccc(NC(=O)Nc2cc(C)nn2-c2ccccc2)cc1,0.39%
8,C=C(C)C#CC(Cc1ccccc1)N(CC1CC1)/C(N)=N/C(=O)OCc1ccccc1 (stereo unspecified),8.05%
9,CC(=O)Nc1ccc(OC[C@@H](O)CN2CCC(C(O)(c3ccccc3)c3ccccc3)CC2)cc1,-6.43%
10,CCOC(=O)c1c(C)nn(-c2ncccc2NC(=O)CCC(=O)O)c1C,19.8% (active)
11,C/C=C/c1ccc(OCC(=O)OCC(=O)Nc2c(C)nn(-c3ccccc3)c2C)c(OC)c1,18.3% (active)
12,O=C(Nc1cccc(Cl)c1N1CCOCC1)c1cccnc1,-7.61%
13,Cc1nc(-c2ccc(F)cc2)c(CC(=O)N(C)CC(=O)Nc2c(C)cccc2C)s1,-6.4%
14,CCn1c(SC)nc(O)c(C(c2ccc(OC)c(O)c2)c2c(O)nc(SC)n(CC)c2=O)c1=O,26.7% (active)
15,Cc1cc(C)cc(C(=O)NCC(=O)OCC(=O)N2CCCCC2)c1,2%
16,COC(=O)C1CN(Cc2ccc(F)cc2)CCS(=O)(=O)N1Cc1ccc(Cl)cc1 (stereo unspecified),-1.35%
17,NCCCNC(=S)NCCCN(Cc1ccc(Cl)cc1)c1ccc(Br)cn1,-4.09%
18,CCC(CO)Nc1cccc2c1S(=O)(=O)N(Cc1cn(Cc3ccccc3C(F)(F)F)nn1)Cc1ccccc1O2 (stereo unspecified),7.92%
19,COc1ccc(C#CCNCc2ccc(OC)cc2OC)cc1,3.3%
20,Cc1cc(C)n2ncc(C(=O)Nc3ccc4c(c3)OCCO4)c2n1,13.6%
21,COc1ccc2[nH]c3c(C)c4cc[n+](C)cc4c(C)c3c2c1,3.4%
22,CCOc1ccc(-n2c(SCC(=O)Nc3cc(C)c(NC(=O)c4ccccc4)cc3OC)nnc2-c2cccs2)cc1,-1.97%

row,SMILES,inhibition
1,Cc1ccc(/C=N/NC(=S)NC2CCCCC2)o1,8.46%
2,CCCCNC(=O)C[C@H]1C(=O)N(Cc2ccc(OC)cc2)C2=CCCC[C@@]21C(=O)OCC,-2.41%
3,COc1cccc(Cn2cc(COC(=O)Nc3ccc(F)cc3)nn2)c1,-7.19%
4,O=C(CSc1nc2ccccc2s1)NN=Cc1ccc(O)cc1O,7.21%
5,CCC(NC(=O)C1C2C=CC3(CN(Cc4ccccc4)C(=O)C13)O2)c1ccccc1 (stereo unspecified),0.07%
6,O=C(OCC#CCSc1nnc(-c2ccco2)o1)c1ccc(F)cc1,-3.86%
7,COC(CNC(=O)[C@H](Cc1ccccc1)NC1(C(=O)NC2CCCCC2)CCCCC1)OC,8.17%
8,CN(c1ccc(O)cc1)c1nc(-c2cccnc2)cs1,7.08%
9,Cc1ccc(/C=N/NC(=O)Cn2ccc(C(F)(F)F)n2)o1,2.98%
10,O=C1CCC2(CCC(c3ccc(Cl)cc3)CC2)N1CCO (stereo unspecified),6.92%
11,CC(C)(C)NC(=O)C(c1cccnc1)N(C(=O)c1cnco1)c1ccc(C(C)(C)C)cc1 (stereo unspecified),2.03%
12,COC(=O)[C@]12C[C@H](CC(=O)NCC34CC5CC(CC(C5)C3)C4)C(=O)N(Cc3ccc(Cl)cc3Cl)C1=C[C@H](COCc1ccccc1)O[C@@H]2C,-3.29%
13,Cc1cccc(C2c3c(n(C)c(=O)n(C)c3=O)N=C3c4ccccc4C(=O)C32)c1 (stereo unspecified),17.7% (active)
14,Cc1ccc(C(=O)N(Cc2ccccn2)CC2CCCO2)cc1 (stereo unspecified),-2.59%
15,COC(=O)C1=C(NC(=O)C(C)(C)C)CCS1,17.4% (active)
16,COc1ccc(C2CC=C(C(=O)O)C(c3ccccc3F)N2S(=O)(=O)c2ccc(C)cc2)cc1OC (stereo unspecified),-2.16%
17,O=C(CC[C@H]1O[C@@H](n2ccc(=O)[nH]c2=O)[C@H](O)[C@@H]1O)N[C@H](Cc1ccccc1)C(=O)NCCCN1CCCC1=O,47.1% (active)
18,COC(=O)[C@H](C(C)C)N(CCc1cn(Cc2ccccc2)nn1)S(=O)(=O)c1ccc(F)cc1Br,0.91%
19,O=C(CSc1nc2ccccc2nc1N1CCCCC1)N1CCN(S(=O)(=O)c2cccc([N+](=O)[O-])c2)CC1,1.34%
20,COC(=O)C1CN(CC(C)C)CCS(=O)(=O)N1Cc1ccc(C)cc1 (stereo unspecified),5.08%
